In ChEMBL document CHEMBL3988442, “University of Dundee, Small-Polar-MMV Screening Library” (2021) one finds Percent Effect data, which are given here for 11 molecules.

Holding throughout (set-up): scale not given: direction of the effect not stated beside the values
The target of test [1] is Protein translocase subunit SecA (Escherichia coli (strain K12)) (UniProt P10408). Nature of the test: Assay to Identify E. coli SecA ATPase Inhibitors. As to conditions: 30 µM. The format is functional.
In test [2] the target is T1, Ubiquitin-activating enzyme e1, putative (Leishmania donovani (strain BPK282A1)) (UniProt E9BSI1).
T1 sequence (whole entry): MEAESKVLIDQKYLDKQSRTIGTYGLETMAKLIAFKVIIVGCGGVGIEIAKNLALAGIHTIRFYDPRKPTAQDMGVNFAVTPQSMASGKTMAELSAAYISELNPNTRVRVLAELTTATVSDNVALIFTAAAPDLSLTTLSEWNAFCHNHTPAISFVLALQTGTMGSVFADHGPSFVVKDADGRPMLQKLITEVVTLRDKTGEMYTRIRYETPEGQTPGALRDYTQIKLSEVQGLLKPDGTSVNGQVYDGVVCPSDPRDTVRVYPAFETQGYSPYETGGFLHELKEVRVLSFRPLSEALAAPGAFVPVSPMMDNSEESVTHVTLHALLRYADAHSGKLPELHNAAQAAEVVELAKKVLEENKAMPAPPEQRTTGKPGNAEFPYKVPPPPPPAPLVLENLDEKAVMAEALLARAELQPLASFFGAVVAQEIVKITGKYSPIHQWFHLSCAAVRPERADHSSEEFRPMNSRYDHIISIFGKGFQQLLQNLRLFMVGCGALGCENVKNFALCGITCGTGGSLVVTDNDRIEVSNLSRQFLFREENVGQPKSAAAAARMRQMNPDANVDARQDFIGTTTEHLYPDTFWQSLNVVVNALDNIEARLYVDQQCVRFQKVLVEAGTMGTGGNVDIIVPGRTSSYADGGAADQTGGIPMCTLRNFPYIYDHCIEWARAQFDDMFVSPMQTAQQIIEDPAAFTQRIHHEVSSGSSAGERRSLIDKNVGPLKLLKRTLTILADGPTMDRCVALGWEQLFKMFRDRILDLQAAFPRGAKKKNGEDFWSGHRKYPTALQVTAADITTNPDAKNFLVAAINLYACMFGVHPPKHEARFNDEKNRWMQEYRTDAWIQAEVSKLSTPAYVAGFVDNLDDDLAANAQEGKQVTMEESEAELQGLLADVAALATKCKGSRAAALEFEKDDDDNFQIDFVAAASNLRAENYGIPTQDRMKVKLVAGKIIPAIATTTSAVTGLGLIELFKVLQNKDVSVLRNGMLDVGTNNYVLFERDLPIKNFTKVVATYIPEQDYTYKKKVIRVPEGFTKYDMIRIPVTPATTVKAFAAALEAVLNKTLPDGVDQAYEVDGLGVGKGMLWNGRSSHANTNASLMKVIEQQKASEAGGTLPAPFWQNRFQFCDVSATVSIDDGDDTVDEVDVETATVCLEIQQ
The experiment in a line: Leishmania donovani Ubiquitin Activating Enzyme (LdE1). In kind it is functional. To be noted: 30 µM.

Test [3] addresses AMP-activated protein kinase, AMPK (Homo sapiens) (UniProt P54646+O43741+P54619+Q9UGJ0+Q9Y478+Q13131+Q9UGI9). Nature of the test: AMP-dependent Kinase enzyme assay. An in vitro enzyme assay that detects ADP turnover that is directly proportional to AMPK activity. This uses naive AMPK that is activated during the assay with MK-8722. In kind it is functional. As to conditions: 30 µM.

Test [4] deals with Sialic acid-binding Ig-like lectin 9 (Homo sapiens) (UniProt Q9Y336). The experiment in a line: Hs-Siglec9 ALPHAscreen SOP 20170721. As to conditions: 10 µM. (Alpha assays give light when donor and acceptor beads are brought close together.)
Sequence of Sialic acid-binding Ig-like lectin 9 (Homo sapiens) (Q9Y336 whole entry): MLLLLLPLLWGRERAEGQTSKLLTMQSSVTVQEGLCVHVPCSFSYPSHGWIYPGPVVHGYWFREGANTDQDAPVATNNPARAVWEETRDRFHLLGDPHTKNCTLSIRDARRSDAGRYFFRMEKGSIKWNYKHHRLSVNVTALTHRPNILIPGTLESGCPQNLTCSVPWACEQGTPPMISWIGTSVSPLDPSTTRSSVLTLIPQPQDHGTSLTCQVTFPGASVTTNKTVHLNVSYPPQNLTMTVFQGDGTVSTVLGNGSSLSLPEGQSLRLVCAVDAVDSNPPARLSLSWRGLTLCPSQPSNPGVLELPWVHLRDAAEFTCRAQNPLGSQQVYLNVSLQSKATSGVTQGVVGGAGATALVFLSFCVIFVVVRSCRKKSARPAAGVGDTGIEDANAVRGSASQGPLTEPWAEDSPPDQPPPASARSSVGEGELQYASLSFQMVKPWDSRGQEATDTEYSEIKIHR
Another test concerns Trypanosoma cruzi. The experiment in a line: Trypanosoma cruzi phosphomannomutase and mannose-1-phosphate guanylyltransferase assay. The format is functional. As to conditions: 10 µM.
The target of test [5] is T2, Arginase-2, mitochondrial (Homo sapiens) (UniProt P78540).
T2 sequence (whole entry): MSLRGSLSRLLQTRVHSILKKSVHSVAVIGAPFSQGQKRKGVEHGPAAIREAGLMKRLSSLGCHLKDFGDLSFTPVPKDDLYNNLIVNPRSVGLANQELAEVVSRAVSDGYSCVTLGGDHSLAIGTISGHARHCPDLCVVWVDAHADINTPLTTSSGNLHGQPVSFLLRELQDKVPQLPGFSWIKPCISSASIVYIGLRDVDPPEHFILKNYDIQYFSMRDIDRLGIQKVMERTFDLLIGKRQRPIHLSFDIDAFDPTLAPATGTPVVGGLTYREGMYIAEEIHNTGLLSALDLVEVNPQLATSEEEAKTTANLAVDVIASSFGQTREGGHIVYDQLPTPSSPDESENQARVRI
The experiment in a line: in vitro enzyme assay to detect the production of urea directly proportional to the activity of Arginase II. Also: in the data most compounds retested in dose-response had high values. The format is functional. As to conditions: 33.3 µM.

Test [6] concerns the target T3, Proteasome subunit beta (Trypanosoma cruzi) (UniProt O96673).
T3 sequence (whole entry): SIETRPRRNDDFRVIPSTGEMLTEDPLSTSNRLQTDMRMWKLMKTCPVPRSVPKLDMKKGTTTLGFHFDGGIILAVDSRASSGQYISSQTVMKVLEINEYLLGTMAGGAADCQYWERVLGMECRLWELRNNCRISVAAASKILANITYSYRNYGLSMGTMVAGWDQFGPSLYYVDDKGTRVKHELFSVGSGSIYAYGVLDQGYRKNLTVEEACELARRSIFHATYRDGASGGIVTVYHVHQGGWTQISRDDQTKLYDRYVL
Nature of the test: Trypanosoma cruzi proteasome chymotrypsin-like activity (TcProtChymo) assay. Also: in the data most compounds retested in dose-response had high values. In kind it is functional. As to conditions: 9.37 µM.

The next test is filed under the species Homo sapiens. The experiment in a line: To identify inhibition of the IFN signalling (Jak-Stat) pathway via expression of an eGFP reporter gene under the control of an IFN-stimulated response element (ISRE) containing MxA promoter. The format is functional. As to conditions: 30 µM. Background: In a reporter assay the amount or activity of a reporter protein is the signal.

For test [7], the target named is T4, Tyrosyl-tRNA synthetase, putative (Trypanosoma cruzi (strain CL Brener)) (UniProt Q4DSP6).
T4 sequence (whole entry): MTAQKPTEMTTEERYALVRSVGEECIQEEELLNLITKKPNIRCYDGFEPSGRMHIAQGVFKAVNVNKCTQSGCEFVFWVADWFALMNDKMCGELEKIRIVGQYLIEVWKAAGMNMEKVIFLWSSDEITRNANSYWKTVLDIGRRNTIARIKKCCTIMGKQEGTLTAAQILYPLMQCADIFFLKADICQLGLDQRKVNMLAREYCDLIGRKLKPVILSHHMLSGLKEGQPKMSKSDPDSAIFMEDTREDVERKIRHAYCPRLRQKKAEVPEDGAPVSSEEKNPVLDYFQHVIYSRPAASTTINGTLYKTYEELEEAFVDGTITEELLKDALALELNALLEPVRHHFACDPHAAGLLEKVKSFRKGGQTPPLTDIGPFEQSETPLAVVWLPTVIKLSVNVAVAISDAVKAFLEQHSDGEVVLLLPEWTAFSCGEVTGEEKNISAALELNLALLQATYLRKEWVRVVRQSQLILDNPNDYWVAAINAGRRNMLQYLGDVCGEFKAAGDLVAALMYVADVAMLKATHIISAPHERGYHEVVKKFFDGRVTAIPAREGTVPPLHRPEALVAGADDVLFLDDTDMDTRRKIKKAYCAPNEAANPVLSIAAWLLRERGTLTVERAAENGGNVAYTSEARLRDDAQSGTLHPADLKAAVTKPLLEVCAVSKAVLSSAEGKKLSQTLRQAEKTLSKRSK
The experiment in a line: Trypanosoma cruzi tyrosyl tRNA synthetase (TcYRS) _High Tyrosine SOP. Also: in the data most compounds retested in dose-response had high values. In kind it is functional. To be noted: 30 µM.

In test [8] the target is T4, Tyrosyl-tRNA synthetase, putative (Trypanosoma cruzi (strain CL Brener)). The experiment in a line: Trypanosoma cruzi tyrosyl tRNA synthetase (TcYRS) SOP. In kind it is functional. As to conditions: 30 µM.
In test [9] the target is Chromo domain-containing protein 1 (Saccharomyces cerevisiae (strain ATCC 204508 / S288c) (Baker's yeast)) (UniProt P32657). The experiment in a line: ScCHD-1 Enzyme Inhibition Assay. Also: in the data most compounds retested in dose-response had high values. The format is functional. As to conditions: 30 µM.
Sequence of Chromo domain-containing protein 1 (Saccharomyces cerevisiae (strain ATCC 204508 / S288c) (Baker's yeast)) (P32657 whole entry, the tested form may be a part): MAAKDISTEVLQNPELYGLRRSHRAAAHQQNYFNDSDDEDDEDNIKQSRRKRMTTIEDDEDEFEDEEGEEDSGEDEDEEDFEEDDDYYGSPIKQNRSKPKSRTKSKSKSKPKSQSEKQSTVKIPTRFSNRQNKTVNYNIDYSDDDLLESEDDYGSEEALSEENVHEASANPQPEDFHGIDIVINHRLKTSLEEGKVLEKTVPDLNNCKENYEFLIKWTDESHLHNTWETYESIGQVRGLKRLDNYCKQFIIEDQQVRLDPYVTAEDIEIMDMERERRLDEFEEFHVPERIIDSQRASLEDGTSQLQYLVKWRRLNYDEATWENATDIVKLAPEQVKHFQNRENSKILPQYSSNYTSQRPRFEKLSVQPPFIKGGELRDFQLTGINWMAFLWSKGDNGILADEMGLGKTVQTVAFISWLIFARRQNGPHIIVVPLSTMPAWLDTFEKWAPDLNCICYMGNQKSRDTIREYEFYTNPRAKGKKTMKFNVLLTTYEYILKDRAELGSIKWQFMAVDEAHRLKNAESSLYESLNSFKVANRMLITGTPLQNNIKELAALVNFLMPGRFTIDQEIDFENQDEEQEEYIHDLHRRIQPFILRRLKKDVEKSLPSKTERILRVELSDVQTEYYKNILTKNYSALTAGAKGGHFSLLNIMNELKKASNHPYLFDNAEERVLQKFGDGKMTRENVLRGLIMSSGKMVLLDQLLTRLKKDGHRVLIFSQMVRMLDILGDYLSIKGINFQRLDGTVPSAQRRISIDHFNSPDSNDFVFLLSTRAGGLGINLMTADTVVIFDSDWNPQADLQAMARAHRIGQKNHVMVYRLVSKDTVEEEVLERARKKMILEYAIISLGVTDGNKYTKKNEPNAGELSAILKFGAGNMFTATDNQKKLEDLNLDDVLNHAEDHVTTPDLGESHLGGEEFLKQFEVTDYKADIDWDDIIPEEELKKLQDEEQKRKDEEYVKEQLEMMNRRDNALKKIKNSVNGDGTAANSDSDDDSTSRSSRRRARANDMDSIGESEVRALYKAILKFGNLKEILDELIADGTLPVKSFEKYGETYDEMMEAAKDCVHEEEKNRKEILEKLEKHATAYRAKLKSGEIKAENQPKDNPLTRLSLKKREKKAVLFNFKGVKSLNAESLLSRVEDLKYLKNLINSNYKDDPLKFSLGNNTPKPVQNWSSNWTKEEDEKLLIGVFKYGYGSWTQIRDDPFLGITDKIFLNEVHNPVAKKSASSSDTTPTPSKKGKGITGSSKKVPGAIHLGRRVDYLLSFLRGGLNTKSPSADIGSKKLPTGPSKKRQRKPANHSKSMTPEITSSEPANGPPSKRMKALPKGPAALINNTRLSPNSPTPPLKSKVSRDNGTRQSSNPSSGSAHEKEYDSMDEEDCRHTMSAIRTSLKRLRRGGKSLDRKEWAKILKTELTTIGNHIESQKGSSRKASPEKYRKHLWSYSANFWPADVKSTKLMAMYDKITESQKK

For some of these results: Results with a measured potency or affinity are listed apart.

Sequence of Protein translocase subunit SecA (Escherichia coli (strain K12)) (P10408 whole entry): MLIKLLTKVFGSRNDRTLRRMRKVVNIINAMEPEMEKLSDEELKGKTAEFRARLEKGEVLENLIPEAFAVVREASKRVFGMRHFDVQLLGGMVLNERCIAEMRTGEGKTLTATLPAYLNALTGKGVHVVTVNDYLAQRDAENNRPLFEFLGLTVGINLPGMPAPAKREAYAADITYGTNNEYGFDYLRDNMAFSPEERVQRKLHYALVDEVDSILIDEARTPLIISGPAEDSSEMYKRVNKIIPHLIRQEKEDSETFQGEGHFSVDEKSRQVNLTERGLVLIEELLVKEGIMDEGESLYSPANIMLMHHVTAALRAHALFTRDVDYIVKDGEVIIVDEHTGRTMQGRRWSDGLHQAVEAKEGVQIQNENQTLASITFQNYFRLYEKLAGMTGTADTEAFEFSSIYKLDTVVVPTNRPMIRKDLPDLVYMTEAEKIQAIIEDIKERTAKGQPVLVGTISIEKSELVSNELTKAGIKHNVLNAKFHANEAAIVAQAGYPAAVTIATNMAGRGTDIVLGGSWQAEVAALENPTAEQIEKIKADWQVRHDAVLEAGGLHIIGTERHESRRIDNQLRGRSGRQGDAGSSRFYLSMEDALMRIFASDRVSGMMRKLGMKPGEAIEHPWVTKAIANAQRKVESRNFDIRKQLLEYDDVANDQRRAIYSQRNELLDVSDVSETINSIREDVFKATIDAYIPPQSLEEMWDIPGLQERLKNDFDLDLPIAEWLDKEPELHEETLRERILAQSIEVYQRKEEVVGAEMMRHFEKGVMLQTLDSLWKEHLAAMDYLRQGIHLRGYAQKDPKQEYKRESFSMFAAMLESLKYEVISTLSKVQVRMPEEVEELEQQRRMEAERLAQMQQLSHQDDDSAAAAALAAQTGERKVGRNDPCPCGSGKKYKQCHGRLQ

Turning to `CCn1ccnc1CN1CCN(C(C)C(=O)NC2CCCCC2)CC1` (stereo unspecified), the Percent Effect in [1] was -6.02%; in [2], 5.26%; in test [3], -1.96%; in test [4] it was -3.82%; with Trypanosoma cruzi, -7.71%; in test [5], 0.766%. The Percent Effect in test [6] is 5.68%; in the test filed under Homo sapiens, 24.7%; in [7] it was -3.43%; in [8], -4.88%; in [9], 5.81%.

For `CN(C)C(=O)N1CCN(Cc2cnn(C)c2)CC2(CNC(=O)C2)C1` (stereo unspecified), the Percent Effect in [1] is -2.48%; in test [2], 0%; in test [3], 2.36%; in [4] it was 11.3%; with Trypanosoma cruzi, -3.03%; in [5], -2.87%. Moreover, the Percent Effect in [6] was 17%; in the test listed under Homo sapiens, 3.58%; in [7], 4.32%; in [8], 2.56%; in test [9], 3.46%.

Take `CCn1cc(N2Cc3nc(N)ncc3C2=O)cn1`: the Percent Effect is -6.38% in [1]; 12% in test [2]; -9.46% in test [3]; -1.51% in [4]; 7.47% in the test on Trypanosoma cruzi; -20.6% in [5]. Further, the Percent Effect is 13.9% in test [6]; 2.34% in the test filed under Homo sapiens; 7.41% in test [7]; 17.9% in [8]; -15.1% in test [9].

With `CCc1nccn1C1CCCN(C(=O)c2cnc3ccccc3n2)C1` (stereo unspecified), the Percent Effect is -5.47% in test [1]; 2.63% in [2]; 7.07% in [3]; 1.65% in [4]; -1.07% with Trypanosoma cruzi; -2.37% in test [5]. In addition, the Percent Effect was 7.77% in [6]; 24.6% in the test listed under Homo sapiens; 7.45% in test [7]; 10.4% in [8]; -2.28% in test [9].

Regarding `Cc1ccc2nc(C3CCN(CCO)CC3)nn2c1`, the Percent Effect in [1] was 1.65%; in [2], 10.7%; in test [3] it was 6.44%; in test [4] it was 9.27%; in the test on Trypanosoma cruzi, -2.51%; in test [5], -59.7%. Moreover, the Percent Effect in test [6] was 4.79%; in the test listed under Homo sapiens, 23.1%; in [7], 2.08%; in [8] it was 10%; in [9], -0.68%.

As for `COc1ccccc1C(=O)NC(CC(=O)O)c1cccs1` (stereo unspecified), the Percent Effect was -3.27% in [1]; 13.9% in test [2]; 0.385% in [3]; 5.67% in [4]; -1.33% with Trypanosoma cruzi; 2.8% in test [5]. Besides, the Percent Effect is 20.2% in test [6]; -5.53% in the test listed under Homo sapiens; 5.21% in test [7]; 12.7% in [8]; -19.2% in test [9].

As to `CN(C)CC1CN(C(=O)NCc2ccccc2)Cc2nccn2C1` (stereo unspecified), the Percent Effect was -2.59% in test [1]; 13.7% in test [2]; -1.1% in test [3]; 4.01% in test [4]; -1.59% in the test with Trypanosoma cruzi; -3.19% in test [5]. Further, the Percent Effect in [6] came to 5.39%; in the test listed under Homo sapiens, 3.73%; in [7] it was 3.12%; in [8], 6.17%; in [9], 1.81%.

For the molecule `CCc1nc(C2CCCN(C(=O)CCn3ccccc3=O)C2)no1` (stereo unspecified), the Percent Effect is -2.1% in [1]; 0% in test [2]; -7.52% in test [3]; -0.82% in test [4]; 8.08% with Trypanosoma cruzi; -1.15% in test [5]. The Percent Effect in test [6] was 1.34%; in the test filed under Homo sapiens, -13.7%; in test [7], -0.49%; in test [8], 0%; in test [9], 2.66%.

In the case of `CN(CC(=O)N1CCCC1Cn1cccn1)C1CC1` (stereo unspecified), the Percent Effect is -4.84% in test [1]; 10.1% in test [2]; -1.88% in test [3]; 13.2% in test [4]; 1.04% in the test on Trypanosoma cruzi; 0% in [5]. Further, the Percent Effect in test [6] was -0.0819%; in the test listed under Homo sapiens it was 3.19%; in test [7], 1.48%; in [8] it was 8.86%; in test [9], -3.87%.

For the molecule `CCc1nc(CCNC(=O)Nc2ccc(C(=O)NC)cc2C)cs1`, the Percent Effect in test [1] is -9.57%; in [2], 0%; in test [3], -0.875%; in [4] it was 3.65%; in the test on Trypanosoma cruzi, -3.8%; in test [5] it was -3.65%. In addition, the Percent Effect in [6] is 4.18%; in the test filed under Homo sapiens, 40.4%; in [7], -2.73%; in [8], -1.24%; in [9], -1.65%.

In the case of `O=C(Nc1cc(C(F)(F)F)c[nH]c1=O)N1CCCSCC1`, the Percent Effect in test [1] was -5.05%; in test [2] it was 7.79%; in test [3], 1.88%; in test [4], 4.65%; in the test on Trypanosoma cruzi, -3.37%; in test [5], 2.85%. In addition, the Percent Effect in test [6] is 6.08%; in the test filed under Homo sapiens, 20.5%; in test [7], 6.8%; in test [8] it was 12.2%; in [9], -1.96%.
